Source: PubChem BioAssay (Broad Institute)
Shown are actives, neighbours in structure and some others; about 1.5% of the full set was active somewhere.
CASP6 VEID inh: blocks human caspase-6 cleavage activity; P55212; purified caspase-6, Z-VEID-R110 cleavage fluorescence; inhibition, % at 12.5 µM; hit rate 0.53% among 350,000; AID 686996;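 active means mean inhibition across replicates at least about 35%, with every replicate also reaching that limit, limit read from the data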;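 further: 0% = median of neutral control wells and 100% = no fluorescence left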
miR122 inh: miR-122 inhibition in Huh7 cells; Huh7 miR-122 Renilla luciferase sensor, 48 h; neutral wells = 0, positive control = 100; activation (reporter increase), % at 12.5 µM; hit rate 0.3% among 340,000;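 active means mean replicate activation score at least 90 and every replicate individually at or above 90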;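 further: higher luciferase means less miR-122 activity so hits act as miR-122 inhibitors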
RAD52 inh: RAD52 (human) annealing inhibition; P43351; recombinant RAD52 DNA annealing, FRET fluorescence; inhibition, % at 18.7 µM; hit rate 0.46% among 360,000;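 active means every replicate showing at least 50% inhibition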
Target sequence (P43351 whole entry, looked up): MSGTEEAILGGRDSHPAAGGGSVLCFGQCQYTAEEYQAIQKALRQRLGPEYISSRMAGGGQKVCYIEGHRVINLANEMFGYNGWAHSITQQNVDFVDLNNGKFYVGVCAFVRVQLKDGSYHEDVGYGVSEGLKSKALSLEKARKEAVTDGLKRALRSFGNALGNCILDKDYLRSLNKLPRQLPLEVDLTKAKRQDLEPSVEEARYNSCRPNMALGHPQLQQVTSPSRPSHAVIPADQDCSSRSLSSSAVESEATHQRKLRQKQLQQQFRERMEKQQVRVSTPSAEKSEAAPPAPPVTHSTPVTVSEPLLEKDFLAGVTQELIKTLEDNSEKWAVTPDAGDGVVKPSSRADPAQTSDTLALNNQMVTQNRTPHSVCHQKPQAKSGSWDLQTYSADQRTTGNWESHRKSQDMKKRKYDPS
AF4-AF9 inh: MLL-AF4/AF9 protein interaction inhibition; P42568; AlphaScreen, biotin-AF4 peptide binding to FLAG-AF9; inhibition, % at 10 µM; hit rate 0.47% among 350,000; AID 651704;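 active means every replicate reaching a set inhibition limit, whatever the replicate mean, cut at about 25% in these data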;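 further: 0% = plate neutral control median and 100% = total signal loss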
NSD2 HMT inh: NSD2 (human) methyltransferase inhibition; O96028; AID 743445; hit rate 0.54% among 310,000; NSD2 peptide methylation, AlphaScreen, 120 min; inhibition, % at 12.5 µM; in the data active means inhibition above about 50%
* hit, by the source's call; ? = inconclusive; . = no result shown; + = active, no number; [ ] = dose if it differs, or a comment.

SMILES | CASP6 VEID inh | miR122 inh | RAD52 inh | AF4-AF9 inh | NSD2 HMT inh
Cc1ccccc1-c1ccc([C@@H]2[C@@H](CO)N3CCCCN(S(=O)(=O)Cc4ccccc4)C[C@H]23)cc1 | -3.9 | -8.0[16.7 µM] | 62.8* | 6.1 | .
Cc1cc(SCC(=O)c2ccc(O)c(O)c2)n2nc(C)c(-c3ccccc3)c2n1 | 39.4* | -22.3 | -8.1 | ? | 10.7
Cc1ccc(CN2CCSc3ccc(C(=O)NCc4cccnc4)cc32)cc1 | . | 155.4* | . | . | -0.2
Cc1ccc(-n2nc(C)c3c(C)c(CCC(=O)Nc4ccc(CN5CCCC5)cc4)c(C)nc32)cc1 | -5.6 | -1.3 | -11.9 | 27.0* | 0.3
COc1ccc2cc(CCNC(=O)C(C)C)c(=O)[nH]c2c1 | -0.9 | -8.7 | 4.5 | 31.1* | .
O=C(C[n+]1ccc(C(=O)N/N=C/c2ccc(OCc3ccccc3)cc2)cc1)c1ccccc1 | 0.9 | -4.3 | 2.6 | -21.6 | .
C[n+]1c(-c2ccccc2)cc2c(=Cc3ccc([N+](=O)[O-])cc3)c3ccccc3n21 | 82.7* | . | 2.5 | 61.4* | -0.6
COc1ccc(OC)c(NCc2nnc(-c3ccccc3)o2)c1 | 0.2 | -0.3 | -7.9 | 10.2 | 6.5
O=c1oc2ccccc2c(O)c1CN1CCCCC1 | . | 2.6 | . | . | 0.1
CCCC(=O)Nc1ccc2c(c1)C(=O)N(C)C[C@H](OC)[C@H](C)CN(C(=O)c1cnccn1)[C@@H](C)CO2 | 1.1 | 0.0[16.7 µM] | -5.1 | 2.1 | .
CCn1c(CNC(=O)COc2ccc(C(C)C)cc2)nnc1SCC(=O)Nc1ccccc1F | 53.3* | -6.0 | -14.8 | . | 2.9
Cc1ccn2c(=O)nc(SCC(=O)N3CCC(C)CC3)nc2c1 | 52.2* | 3.4 | -8.3 | -0.5 | 3.7
COc1ccc(NC(=O)N(C)C[C@H]2Oc3ccc(NC(=O)Nc4ccc(C(F)(F)F)cc4)cc3CC(=O)N([C@@H](C)CO)C[C@H]2C)cc1 | 0.5 | 200.8*[16.7 µM] | -4.6 | 0.8 | .
O=C(c1ccncc1)N1CC(=O)N2[C@H](C1)[C@H](c1ccc(-c3cccnc3)cc1)[C@@H]2CO | -1.7 | . | -4.8 | -4.2 | .
O=C(N[C@H]1C=C[C@H](CC(=O)N2CCc3ccccc3C2)O[C@H]1CO)C1CC1 | 0.8 | . | 15.6 | -2.3 | .
COc1ccc(NC(=O)Nc2ccc3c(c2)C(=O)N([C@H](C)CO)C[C@@H](C)[C@H](CN(C)Cc2ccccc2)OCCCC[C@H](C)O3)cc1 | 0.9 | -9.7[16.7 µM] | 59.5* | 7.6 | .
O=C(NCC[C@@H]1CC[C@@H](NC(=O)c2cccnc2)[C@H](CO)O1)Nc1ccc(C(F)(F)F)cc1 | -86.5 | . | 46.6 | 25.9* | .
C[C@H](CO)N1C[C@H](C)[C@H](CN(C)CC2CC2)Oc2cc(C#Cc3ccc(F)cc3)ccc2S1(=O)=O | -3.7 | -8.0[16.7 µM] | 23.1 | 3.0 | .
COc1ccc(NC(=O)Nc2ccc3c(c2)C(=O)N([C@@H](C)CO)C[C@H](C)[C@@H](CN(C)C(=O)Nc2ccc4c(c2)OCO4)OCCCC[C@H](C)O3)cc1 | 2.6 | -3.7[16.7 µM] | -11.1 | 7.8 | .
CC(=O)N[C@@H]1CC[C@@H](CCNC(=O)C2CCCCC2)O[C@@H]1CO | -0.2 | . | 1.1 | -2.9 | .
Cc1cc(C)cc(NS(=O)(=O)c2ccc(NC(=S)NC(=O)c3ccc(Br)o3)cc2)c1 | . | 97.5* | . | . | 0.9
C[C@H]1CN([C@@H](C)CO)C(=O)c2cc(C#CCN(C)C)cnc2O[C@H]1CN(C)C(=O)c1ccc2c(c1)OCO2 | 57.4* | . | 5.5 | -0.3 | .
COc1ccc(C2CC(=O)Oc3c(C(CCN4CCOCC4)c4cc(OC)c(OC)c(OC)c4)c(OC)cc(OC)c32)cc1 (configuration not stated) | -1.8 | -6.0 | -30.8 | 18.4 | .
Cn1cnc([N+](=O)[O-])c1S(=O)(=O)Oc1ccccc1 | 24.5 | . | -3.7 | -3.2 | .
CC(=O)C[C@H]1c2cc(C(F)(F)F)ccc2S(=O)(=O)N1C1CCCC1 | 0.5 | 104.6* | -17.1 | -2.5 | .
SMILES | CASP6 VEID inh | miR122 inh | RAD52 inh | AF4-AF9 inh | NSD2 HMT inh
CCOC(=O)C1=C(COC(=O)c2ccc([N+](=O)[O-])o2)NC(=O)NC1C (configuration not stated) | 42.8* | 1.8 | -11.3 | 1.4 | 28.1
COc1ccc2c(c1)C(C)=CC(C)(C)N2S(=O)(=O)c1ccc(NC(C)=O)cc1 | 0.9 | 65.9 | -7.0 | 5.7 | -1.4
CC(=O)N1[C@@H](CO)[C@@H](c2ccccc2)C12CN(C(=O)c1ccccn1)C2 | 2.2 | . | 2.6 | -11.9 | .
COc1ccc(CN(C)C[C@H]2OCCCC[C@H](C)Oc3ccc(NS(=O)(=O)c4ccc(Cl)cc4)cc3C(=O)N([C@@H](C)CO)C[C@@H]2C)cc1 | 1.2 | 10.1[16.7 µM] | 43.9 | -2.3 | .
CCN(c1ccccc1)S(=O)(=O)c1cc(C(=O)O)ccc1C | . | 3.3 | . | . | +
CC1CCN(C2=C(NS(=O)(=O)c3ccccc3)C(=O)c3ccccc3C2=O)CC1 | 10.6 | . | -8.0 | 57.3* | 48.7
